Test results published in PubChem BioAssay (EPA / NIEHS).
Activity calls are given as the source filed them. The calls were made as follows: active = hit-call score of the fitted dose curve at least 0.9, where 1 is the maximum; inconclusive = response in the unintended direction; inactive = score below 0.9.

target: Estrogen receptor (Homo sapiens) (UniProt P03372); assay: OT_ERa_GFPERaERE_0120: Odyssey Thera (OT) 2-hour HeLa Transcription Induction Assay for Estrogen Receptor (AID 2283382)
Description: OT_ERa_GFPERaERE_0120 is a cell-based, single-readout assay that uses HeLa, a human cervix cell line, with measurements taken at 2 hours after chemical dosing in a 384-well plate.OT_ERa_GFPERaERE_0120 is one of one assay component(s) measured or calculated from the OT_ERa_GFPERaERE_0120 assay. It is designed to make measurements of fluorescent protein induction, a form of inducible reporter, as detected with optical microscopy: fluorescence microscopy signals by Microscopy technology.Data from the assay component OT_ERa_GFPERaERE_0120 was analyzed into 1 assay endpoint. This assay endpoint, OT_ERa_EREGFP_0120, was analyzed in the positive analysis fitting direction relative to DMSO as the negative control and baseline of activity. Using a type of inducible reporter, measures of receptor for gain-of-signal activity can be used to understand the reporter gene at the pathway-level as they relate to the gene ESR1. Furthermore, this assay endpoint can be referred to as a primary readout, because the performed assay has only produced 1 assay endpoint. To generalize the intended target to other relatable targets, this assay endpoint is annotated to the nuclear receptor intended target family, where the subfamily is steroidal.
All assay endpoints are quantified using high content image analysis algorithms.

Sequence of Estrogen receptor (Homo sapiens) (P03372 whole entry, looked up): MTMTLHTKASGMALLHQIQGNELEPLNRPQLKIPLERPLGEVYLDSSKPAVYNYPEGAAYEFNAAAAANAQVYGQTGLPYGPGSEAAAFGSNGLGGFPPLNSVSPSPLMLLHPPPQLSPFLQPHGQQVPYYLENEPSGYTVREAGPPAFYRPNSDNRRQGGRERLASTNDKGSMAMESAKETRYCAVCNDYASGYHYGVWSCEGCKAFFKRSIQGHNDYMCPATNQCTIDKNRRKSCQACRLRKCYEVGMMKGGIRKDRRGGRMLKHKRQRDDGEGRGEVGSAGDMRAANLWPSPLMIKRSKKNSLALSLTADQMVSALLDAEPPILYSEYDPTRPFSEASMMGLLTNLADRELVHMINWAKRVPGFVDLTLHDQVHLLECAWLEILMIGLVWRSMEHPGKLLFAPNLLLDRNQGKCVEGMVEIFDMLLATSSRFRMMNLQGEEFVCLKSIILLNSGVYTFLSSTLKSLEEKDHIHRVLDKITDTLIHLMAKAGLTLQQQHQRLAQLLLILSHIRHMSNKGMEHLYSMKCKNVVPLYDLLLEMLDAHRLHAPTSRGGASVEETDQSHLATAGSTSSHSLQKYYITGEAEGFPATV

Row | SMILES | outcome
1 | CC1=CCC(C(C)(C)O)CC1 (stereo not given) | inactive
2 | CCCCCCCCCCO[C@@H]1O[C@H](CO)[C@@H](O)[C@H](O)[C@H]1O | inactive
3 | CCC(C)COC(=O)CC(C)C (stereo not given) | inactive
4 | CCCCC/C=C\C=C\C(=O)OCC | inactive
5 | CC(O)CN (stereo not given) | inactive
6 | CC1=CCC(=C(C)C)CC1 | inactive
7 | CC(=O)CC(=O)N(C)C | inactive
8 | CC1=CCC(C(C)C)=CC1 | inactive
9 | CCCCCCCCCCOC(=O)c1ccccc1C(=O)OCCCCCCCC | inactive
10 | CC1COC(=O)O1 (stereo not given) | inactive
11 | C=CC(C)CCCC(C)(C)O (stereo not given) | inactive
12 | CC(=O)C1C(=O)C=C(C)OC1=O (stereo not given) | inactive
13 | CC(=O)c1ccc2ccccc2c1 | inactive
14 | CC(=O)c1ccc(O)cc1 | inactive
15 | COc1ccc2[nH]cc(CCNC(C)=O)c2c1 | inactive
16 | O=Cc1ccccc1O | inactive
17 | CC(=O)N(C)C | inactive
18 | CC(O)CNCC(C)O (stereo not given) | inactive
19 | CC(C)(C)c1cccc(O)c1 | inactive
20 | c1ccc(OCCOc2ccccc2)cc1 | inactive

Row | SMILES | outcome
21 | CCO[Si](CC)(OCC)OCC | inactive
22 | CC(=O)Oc1c(C)c(C)c2c(c1C)CC[C@@](C)(CCC[C@H](C)CCC[C@H](C)CCCC(C)C)O2 | inactive
23 | COc1ccccc1O | inactive
24 | CC12CCC(C1)C(C)(C)C2O (stereo not given) | inactive
25 | Cc1cccc(O)c1 | inactive
26 | C1CCCNCC1 | inactive
27 | CC(C)(C)c1ccc(S)cc1 | inactive
28 | O=C(O)c1ccccc1O | inactive
29 | CC(C)C(=O)c1ccccc1 | inactive
30 | CCCCCC1C(=O)CCC1CC(=O)OC (stereo not given) | inactive
31 | OC[C@@H](O)[C@H](O)[C@@H](O)[C@@H](O)CO | inactive
32 | CCCCOCCOCCOCCO | inactive
33 | [Na+] | inactive
34 | COc1ccc(OC)cc1 | inactive
35 | CCCc1ccc(O)cc1 | inactive
36 | CCCC(O)C(CC)CO (stereo not given) | inactive
37 | COC(=O)c1cccc(C(=O)OC)c1 | inactive
38 | NCCN1CCNCC1 | inactive
39 | COC(=O)C(C)Oc1ccc(Oc2ncc(C(F)(F)F)cc2Cl)cc1 (stereo not given) | inactive
40 | CCC(=O)OC(C)(C)C1CC=C(C)CC1 (stereo not given) | inactive
